Among the data in publication PMC12136788 are binding signal values, retold here.

Substitutions are numbered along the chain they refer to. The full ranking holds about 24,000 sequences; the median of “enrichment r” is about 0.99, and the highest 2% start at about 3.7. Only a selection was taken, and the highest values are over-represented in it overall.

B1: chr17:45760540:45760541:+_ENSG00000108424_ENST00000290158|hu_hu|motif|central (ssRNA)
RNA: GGGAGUUCUACAGUCCGACGAUCUUUCCCUAGAGUAAAAAAAACAAAAAACAAAACCAAAAAAAAAAAACAAAACAAAACCGGAAGAGCGUCUUUCCUCUGUGUGUGUGUUUUUUUUUUUUUUUUUUUUUUUUUUUUUACAUCCAACAGAGGAUUGAGCAUCA
B2: chr3:41267201:41267202:+_ENSG00000168036_ENST00000349496|hu_mus|motif|central (ssRNA)
RNA: GGGAGUUCUACAGUCCGACGAUCCAAGAAUUUCACGUUUGUUUUGUUGAGCAAAGCAACCAUUUUCUGCAGUCCACCAGCGGGGCGCACUGCCAUUUUAGCUCCUUCCUGAUGGAGCAGGAGAUUAUGCAGUGUCGUGAUGGCCAACAGAGGAUUGAGCAUCA
B3: chr17:15081082:15081083:+_ENSMUSG00000050088_ENSMUST00000052691|mus_mus|FALSE|FALSE (ssRNA)
RNA: GGGAGUUCUACAGUCCGACGAUCUGCUCCAGCAUAUUCAAGGGAUCAGAAGAGAAUUUCAAGCACCAGUUUCAAAAUGCUAAUCAAUAUCGUCCAGAGAACUGAUUCCUCCUCUUGGGCUGCCUCUUCUGGAGCGUAAGCCUGCAACAGAGGAUUGAGCAUCA
B4: 110847190_110847310_5644_3pUTR_ENSMUSG00000021700_ENSMUST00000167824|mouse|control|control (ssRNA)
RNA: GGGAGUUCUACAGUCCGACGAUCUAGUUGCUGAGGGGAACUGAAGAAUGAGGCAAUGCUGUUCUGUGGGGAUAGUGCUUUUAGAAUAUCCUUAAUCAUUUUUUUUUAAAAAACAUGUGGCAGUAUAAAAGGACUACACAAUGACAACAGAGGAUUGAGCAUCA
B5: chr3:100438856:100438857:+_ENSG00000114354_ENST00000490574|hu_hu|motif|central (ssRNA)
RNA: GGGAGUUCUACAGUCCGACGAUCAACAAAUAAUGUCAGUUUCAGUAUCCUACUGCACUGAAUUGCAAAGGAAAGGUCAGAACGGUCAAAAAUUGUUAUAAGAUCUCCAUCUUCAUCUUUAUACUUUAUUGUUACUUCAUCAUUCAACAGAGGAUUGAGCAUCA
B6: chr2:203071915:203071916:-_ENSG00000116030_ENST00000392246|hu_mus|motif|central (ssRNA)
RNA: GGGAGUUCUACAGUCCGACGAUCCUAAGAGAUGGAGUGCCAGUAUUCAAUUUUCAUUUUGAACACCACAUUACAAAAGAACGGUUUUUAAAAAUAAAAAAGGAUUGAGGGAAAGGAAAAAUAAAAAAUAAAAAGAAUUAUCUACAACAGAGGAUUGAGCAUCA
B7: chr11:51935959:51935960:+_ENSMUSG00000020349_ENSMUST00000020608|mus_hu|FALSE|FALSE (ssRNA)
RNA: GGGAGUUCUACAGUCCGACGAUCGGUUCUGACAAUAACAAAGAACAACAUGGGGCUGAGAUUUGAGUAGGGAAUAAACUGAGUGCAGACAAAUCAUAUAAUUAAAUUAAACGGUAUCCCUGAAAAUAAAAAGAACAAUUUCAACAACAGAGGAUUGAGCAUCA
B8: chr13:113752066:113752067:+_ENSG00000126217_ENST00000375604|hu_mus|FALSE|FALSE (ssRNA)
RNA: GGGAGUUCUACAGUCCGACGAUCAGGGGAAGUGGGGCCUGCCCUGACGUGGAGAGGCAGCCAGUGCCUGAGUUGCUGAGGAUGACUGACAGCAUGGAGUUAUACAUUUUCUUUAAAAAUAAUAAAAAUAUCCUAAUUUAAUGACAACAGAGGAUUGAGCAUCA
B9: chr2:203071915:203071916:-_ENSG00000116030_ENST00000392246|hu_mus|FALSE|FALSE (ssRNA)
RNA: B6 RNA with G82U, G83A
B10: chr8:96496865:96496866:-_ENSMUSG00000031751_ENSMUST00000053766|mus_hu|motif|central (ssRNA)
RNA: GGGAGUUCUACAGUCCGACGAUCGCAGUCCAGUCAACACCAGAAGAGAUCAUACCUACAGUUAAAAUUUGCAGUGUUUCGGAGGGGAAGAGAAAUGUCACAUAGAAAGUAUUACAAAGAAGGAUUAAAUUUAUCAGCUGUCCACAACAGAGGAUUGAGCAUCA
B11: chr6:31461392:31461393:+_ENSMUSG00000025609_ENSMUST00000026699|mus_mus|motif|central (ssRNA)
RNA: GGGAGUUCUACAGUCCGACGAUCACCUGACGGACACUAGAGGCUUUGGAUAACCAUGUCAUUUCAACAGUAAGACAAACGGUAGAGACAACCCCCACAGUCAAAAACCACAUAUAAAAAUUAGAAUUUGCUUAAUACAGAAAACAACAGAGGAUUGAGCAUCA
B12: chr16:36085169:36085170:+_ENSMUSG00000075229_ENSMUST00000164916|mus_mus|FALSE|FALSE (ssRNA)
RNA: GGGAGUUCUACAGUCCGACGAUCCUUUAAUAACGUUAAGUCAUCCAGGUUCUUUUCUCUCUCUUCUCGGAGACUUUUUACUACUGCUGAGGUCUGGGCUAUACAGUUCUUUAUAACUCUGUCCCUACUGACAUGAGCUGCCAUCAACAGAGGAUUGAGCAUCA
B13: chr2:55200753:55200754:-_ENSG00000115310_ENST00000317610|hu_mus|FALSE|FALSE (ssRNA)
RNA: GGGAGUUCUACAGUCCGACGAUCUUGGAUUUUGGCCAUGGCAUCCUUAACGCUCUUGUUUGCAAGUCCUAGAUAAUGAUCUAUCUGCGCCUGAUGCCGUUCAUAUAUAACAGGAAUACUGAAGAGUGAGAUCAGAGCUAAAAUCAACAGAGGAUUGAGCAUCA
B14: chr2:42509997:42509998:+_ENSG00000143924_ENST00000318522|hu_mus|hu_hu_hu_mus_True|28_48 (ssRNA)
RNA: GGGAGUUCUACAGUCCGACGAUCUCGCUGAGUCCUCUCCUCAUAAUUAAACAGGACUACCACUGAGGCGAUAAAAUAAACUAUCUCCCCGGUCGGAAGCAGGUAUACAUUAGCUCUACAGUCCUUUCCUCGAUAACCGUAUACCAACAGAGGAUUGAGCAUCA

This assay deals with T1, UNK ZnF1-3 (human, UniProt Q9C0B0 31-174).
T1 sequence: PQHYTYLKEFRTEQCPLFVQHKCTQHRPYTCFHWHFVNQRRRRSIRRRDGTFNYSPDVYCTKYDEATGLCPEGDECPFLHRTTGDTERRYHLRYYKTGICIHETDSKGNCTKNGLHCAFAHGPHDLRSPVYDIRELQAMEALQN
Briefly: nsRBNS (natural sequence RNA bind-n-seq); RBNS binding buffer (assumed for nsRBNS): 25 mM Tris pH 7.5, 150 mM KCl, 3 mM MgCl2, 0.01% Triton X-100, 500 ug/ml BSA, 20 U/ml SUPERase-In, 4 C; UNK is unkempt and MSI1 is Musashi-1; names of the RNAs are library labels; protein concentration not given here; high values mean tight binding.
For B1, the binding signal amounted to 3.38 enrichment R.

Molecule B2 gave a binding signal of 0.539 enrichment R.

B3 yielded a binding signal of 1.42 enrichment R. Then B4, with 1.67 enrichment R; and B5, with 0.76 enrichment R. Then B6, with 10.9 enrichment R; and B7, with 3.8 enrichment R; and B8, with 3.79 enrichment R. Then B9, with 10.6 enrichment R; and B10, with 3.52 enrichment R. As for B11, the binding signal came to 3.37 enrichment R. In the case of B12, the binding signal was 0.477 enrichment R.

Molecule B13 yielded a binding signal of 1.23 enrichment R. In the case of B14, the binding signal worked out at 1.03 enrichment R.
